# Legend:
# Test in all cases: PBM binding z-score (relative to random genomic background probes); higher = stronger binding; sequences stand for … in GC…GCGATTGACAGCGTAGAATGAAGG
# [1] = system: FXR:RXRa (NR concentration 270 nM, RXRa partner concentration 90 nM)
# In short: (§1)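 Each nuclear receptor dimer, without ligand, was incubated for 1 h on custom Agilent 4×180K protein-binding microarrays. Binding was detected with antibodies against each partner (one per run), and scanned fluorescence was regression-normalized. The binding z-scores are referenced to random human genomic background probes.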
# [2] = system: LXRa:RXRa (NR concentration 270 nM, RXRa partner concentration 90 nM)
# In short: as §1
# [3] = system: LXRa homodimer (NR concentration 270 nM)
# In short: as §1
# [4] = system: LXRb:RXRa (NR concentration 270 nM, RXRa partner concentration 90 nM)
# In short: as §1
# [5] = system: LXRb homodimer (NR concentration 270 nM)
# In short: as §1
# [6] = system: PPARa:RXRa (NR concentration 270 nM, RXRa partner concentration 90 nM)
# In short: as §1
# [7] = system: PPARg:RXRa (NR concentration 180 nM, RXRa partner concentration 90 nM)
# In short: as §1
# [8] = system: PPARg:RXRa 270nM:90nM, anti-RXR (NR concentration 270 nM, RXRa partner concentration 90 nM)
# In short: as §1
# [9] = system: PPARg:RXRa 30nM:10nM, anti-RXR (NR concentration 30 nM, RXRa partner concentration 10 nM)
# In short: as §1
# [10] = system: PPARg:RXRa 90nM:30nM, anti-RXR (NR concentration 90 nM, RXRa partner concentration 30 nM)
# In short: as §1
# [11] = system: PPARg:RXRa DBDmut IVT, anti-RXR (DBD mutation: RXRa K156A/R161A, NR concentration 270 nM, RXRa partner concentration 90 nM)
# In short: as §1
# [12] = system: PPARg:RXRa IVT, anti-PPARg (NR concentration 270 nM, RXRa partner concentration 90 nM)
# In short: as §1
# [13] = system: PPARg DBDmut:RXRa IVT, anti-PPARg (DBD mutation: PPARg1 K132A/R137A, NR concentration 270 nM, RXRa partner concentration 90 nM)
# In short: as §1
# [14] = system: PPARg DBDmut IVT, anti-PPARg (DBD mutation: PPARg1 K132A/R137A, NR concentration 270 nM)
# In short: as §1
# [15] = system: PPARg homodimer (NR concentration 180 nM)
# In short: as §1
# [16] = system: PXR:RXRa (NR concentration 270 nM, RXRa partner concentration 90 nM)
# In short: as §1
# [17] = system: PXR homodimer (NR concentration 270 nM)
# In short: as §1
# [18] = system: RARa:RXR (NR concentration 270 nM, RXRa partner concentration 90 nM)
# In short: as §1
# [19] = system: RARa homodimer (NR concentration 270 nM)
# In short: as §1
# [20] = system: RARb:RXRa (NR concentration 270 nM, RXRa partner concentration 90 nM)
# In short: as §1
Sequence,PBM binding z-score [1],PBM binding z-score [2],PBM binding z-score [3],PBM binding z-score [4],PBM binding z-score [5],PBM binding z-score [6],PBM binding z-score [7],PBM binding z-score [8],PBM binding z-score [9],PBM binding z-score [10],PBM binding z-score [11],PBM binding z-score [12],PBM binding z-score [13],PBM binding z-score [14],PBM binding z-score [15],PBM binding z-score [16],PBM binding z-score [17],PBM binding z-score [18],PBM binding z-score [19],PBM binding z-score [20]
GCTCGGAGGACAAGGTAAGAGCTTTGTCCGTAGA,-0.326,-0.633,-0.985,-0.8,-1.57,-0.331,-0.742,-0.267,-0.952,-0.841,-0.716,-0.298,-1.26,-1.29,-1.16,-0.574,-1.14,-0.493,-1.14,0.88
TGTCAAAGATCAAAGGTAACGTAAGTATCCACAC,1.19,1.08,-0.325,1.32,-0.103,2.73,4.17,4.22,2.19,3.68,-0.516,2.24,1.24,1.01,0.484,1.26,-0.19,2.22,0.426,1.02
CGTTCAAGGTCAGCAGGTCAGTGAAAGCGACGTG,6.5,4.34,0.93,3.38,0.134,5.37,5.07,5.47,1.95,4.09,3.85,4.34,0.78,0.144,2.98,4.06,1.14,5.42,1.55,5.54
CCTTACGGGTCACAGACAGGTTATAGCATTTGGA,5.55,4.19,0.611,3.84,0.0624,5.36,5.74,5.16,2.14,3.99,3.72,4.63,1.16,0.89,2.76,3.87,0.387,4.91,0.967,4.01
TCTTGTAGATAAAAGGTTAAGAAAGCCGAAGCCT,1.26,1.93,-0.0435,1.85,0.124,3.26,3.62,5.64,4.77,5.98,2.1,1.64,0.235,0.63,1.07,1.4,0.0184,1.84,0.655,1.91
CGTCCAAGGTCAATGCTAAGTCAGTGAAAGCATT,6.87,4.59,0.722,3.58,0.637,4.73,3.59,4.12,0.983,2.55,2.98,3.34,0.647,-0.584,2.4,3.51,0.823,4.32,0.642,5.01
GCTGCTTGGTCAGGTTGGTCAGCTAACGGGTACG,-0.11,-0.383,-0.554,-0.457,-0.187,-0.407,-0.682,-0.648,-0.905,-1.09,-0.165,0.0885,-0.778,-0.893,-0.123,-0.298,-0.597,-0.108,-0.538,0.63
